# Experimental data as given in paper PMC5540273 (PLoS ONE, 2017).
# System: CSNK1G3
# Conditions: concentration: 1 μM, replicates: in singlicate; n = 1
# 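Further: KINOMEscan kinase panel screen.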
row,SMILES,%Inh [%]
1,COc1cc2ncn(-c3cc(OCC4CCCO4)c(C(N)=O)s3)c2cc1OC (centres unmarked) [GSK204607],26
2,C[C@@H]1CCCCN1c1cc(-c2ccc3c(N)n[nH]c3c2)nc(N)n1 [GSK2258759],26
3,COc1ccc(C2=C(Nc3cccc(C(=O)O)c3)C(=O)NC2=O)cc1 [SB-390765],3
4,CCCc1ccc(S(=O)(=O)NC2CCN(c3ccnc(Nc4ccc(F)cc4)n3)C2)cc1 (centres unmarked) [GSK1379715],2
5,O=C(Nc1ccccc1)Nc1cccc(Oc2ccc3nccn3n2)c1,2
6,Cn1ccc2ncnc(Oc3ccc(Nc4nc5ccccc5[nH]4)cc3)c21,0
7,Cc1cccc(-c2cc(Nc3ccncc3)c3ccccc3n2)n1 [GSK223675],17
8,Cc1ccc(NC(=O)Nc2cccc(Cl)c2)cc1-c1ccc(C(=O)Nc2ccncc2)cc1 [GSK1398468],25
9,COc1ccc(CNC(=O)NC2CCN(c3ccnc(Nc4cc(OC)c(OC)c(OC)c4)n3)C2)cc1 (centres unmarked) [GSK1379748],23
10,O=S(=O)(c1ccc(-c2ccnc3[nH]ccc23)cc1)N1CCCC1 [GSK846226],37
11,COc1ccccc1-c1ccc2c(NC(=O)C3CC3)n[nH]c2n1 [SB-711239],11
12,Cl.O=C(Nc1cccc(-c2nn3ncccc3c2-c2ccnc(Nc3cccnc3)n2)c1)c1c(F)cccc1F [GSK312879],15
13,O=C(Nc1n[nH]c2nc(-c3nccs3)c(Br)cc12)C1CCCC1 [SB-742609],22
14,COc1cc(Nc2nccc(N3CCC(NC(=O)Nc4cc(C)ccc4C)C3)n2)cc(OC)c1OC (centres unmarked) [GSK1379762],22
15,CC(=O)Nc1nc2cnc(Nc3cc(NC(=O)c4cccc(CCC#N)c4)ccc3C)nc2s1,0
16,Cc1cc(N2Cc3ccccc3C2)nc(Nc2ccc(S(=O)(=O)N3CCOCC3)cc2)n1.Cl [GSK1669917],19
17,Cc1cccc(-c2nc(C)cc(Nc3ccncc3)n2)n1 [GSK257997],10

row,SMILES,%Inh [%]
1,O=c1cc(N2CCOCC2)nc2n(Cc3cccc(Cl)c3Cl)ccn12 [GSK2286295],41
2,Cc1cc(-c2ccc3c(c2)CC[C@@H](N[C@@H](C)c2ccccc2)C3)cnc1N.Cl [GW412617],8
3,COc1ccccc1CNC(=O)c1cc(C(=O)c2ccccc2C)c[nH]1 [GSK364507],9
4,Cc1cccc(-c2nc(Nc3cccc(C(N)=O)c3)c3ccccc3n2)n1 [GW876019],18
5,Cc1csc(-c2nc(Nc3ccncc3)c3ccccc3n2)n1 [GW869640],0
6,CS(=O)(=O)c1ccc(-c2nc3n(c2-c2ccncc2)CCC3)cc1 [SKF-105942],2
7,Nc1ncnc2[nH]c(-c3ccccc3)nc12 [AH5015],9
8,Cc1cccc(-c2nc(Nc3ccncc3)c3ccccc3n2)n1 [GW855857],12
9,COC(=O)c1c(-c2ccccc2)c2cc(OC)ccc2c(=O)n1Cc1ccccc1,0
10,Cc1c(Cn2ccn3c(=O)cc(N4CCOCC4)nc23)cccc1C(F)(F)F [GSK2289044],18
11,COc1ccc(Nc2nccc(-c3cccc(NC(=O)c4cc5cc(F)ccc5[nH]4)c3)n2)cc1 [GSK1229782],32
12,O=C(O)COc1ncnc2cc(-c3ccc4[nH]ncc4c3)sc12,34
13,Cc1ccc(-c2cc(-c3c[nH]nc3-c3ccccn3)ccn2)cc1 [GW684088],24
14,Cc1c(O)cccc1Nc1ccnc2ccc(C(F)(F)F)cc12.Cl [GW466413],0
15,CS(=O)(=O)c1ccc(-c2c(-c3ncn[nH]3)sc(N3CCOCC3)c2C#N)cc1,0
16,Fc1cccc(COc2nnc(-c3ccc4c(c3)CCO4)o2)c1,0
17,COc1cc2ncnc(Nc3ccc4nc(-c5ccccc5)[nH]c4c3)c2cc1OC.Cl [GW282450],17

# System: CSNK2A1
# Conditions: concentration: 1 μM, replicates: in singlicate; n = 1
row,SMILES,%Inh [%]
1,COc1cc2ncn(-c3cc(OCC4CCCO4)c(C(N)=O)s3)c2cc1OC (centres unmarked) [GSK204607],8
2,C[C@@H]1CCCCN1c1cc(-c2ccc3c(N)n[nH]c3c2)nc(N)n1 [GSK2258759],6
3,COc1ccc(C2=C(Nc3cccc(C(=O)O)c3)C(=O)NC2=O)cc1 [SB-390765],18
4,CCCc1ccc(S(=O)(=O)NC2CCN(c3ccnc(Nc4ccc(F)cc4)n3)C2)cc1 (centres unmarked) [GSK1379715],0
5,O=C(Nc1ccccc1)Nc1cccc(Oc2ccc3nccn3n2)c1,0
6,Cn1ccc2ncnc(Oc3ccc(Nc4nc5ccccc5[nH]4)cc3)c21,0
7,Cc1cccc(-c2cc(Nc3ccncc3)c3ccccc3n2)n1 [GSK223675],7
8,Cc1ccc(NC(=O)Nc2cccc(Cl)c2)cc1-c1ccc(C(=O)Nc2ccncc2)cc1 [GSK1398468],0
9,COc1ccc(CNC(=O)NC2CCN(c3ccnc(Nc4cc(OC)c(OC)c(OC)c4)n3)C2)cc1 (centres unmarked) [GSK1379748],6
10,O=S(=O)(c1ccc(-c2ccnc3[nH]ccc23)cc1)N1CCCC1 [GSK846226],4
11,COc1ccccc1-c1ccc2c(NC(=O)C3CC3)n[nH]c2n1 [SB-711239],0
12,Cl.O=C(Nc1cccc(-c2nn3ncccc3c2-c2ccnc(Nc3cccnc3)n2)c1)c1c(F)cccc1F [GSK312879],1
13,O=C(Nc1n[nH]c2nc(-c3nccs3)c(Br)cc12)C1CCCC1 [SB-742609],0
14,COc1cc(Nc2nccc(N3CCC(NC(=O)Nc4cc(C)ccc4C)C3)n2)cc(OC)c1OC (centres unmarked) [GSK1379762],25
15,CC(=O)Nc1nc2cnc(Nc3cc(NC(=O)c4cccc(CCC#N)c4)ccc3C)nc2s1,0
16,Cc1cc(N2Cc3ccccc3C2)nc(Nc2ccc(S(=O)(=O)N3CCOCC3)cc2)n1.Cl [GSK1669917],2
17,Cc1cccc(-c2nc(C)cc(Nc3ccncc3)n2)n1 [GSK257997],2

row,SMILES,%Inh [%]
1,O=c1cc(N2CCOCC2)nc2n(Cc3cccc(Cl)c3Cl)ccn12 [GSK2286295],2
2,Cc1cc(-c2ccc3c(c2)CC[C@@H](N[C@@H](C)c2ccccc2)C3)cnc1N.Cl [GW412617],2
3,COc1ccccc1CNC(=O)c1cc(C(=O)c2ccccc2C)c[nH]1 [GSK364507],0
4,Cc1cccc(-c2nc(Nc3cccc(C(N)=O)c3)c3ccccc3n2)n1 [GW876019],30
5,Cc1csc(-c2nc(Nc3ccncc3)c3ccccc3n2)n1 [GW869640],28
6,CS(=O)(=O)c1ccc(-c2nc3n(c2-c2ccncc2)CCC3)cc1 [SKF-105942],0
7,Nc1ncnc2[nH]c(-c3ccccc3)nc12 [AH5015],29
8,Cc1cccc(-c2nc(Nc3ccncc3)c3ccccc3n2)n1 [GW855857],0
9,COC(=O)c1c(-c2ccccc2)c2cc(OC)ccc2c(=O)n1Cc1ccccc1,0
10,Cc1c(Cn2ccn3c(=O)cc(N4CCOCC4)nc23)cccc1C(F)(F)F [GSK2289044],0
11,COc1ccc(Nc2nccc(-c3cccc(NC(=O)c4cc5cc(F)ccc5[nH]4)c3)n2)cc1 [GSK1229782],8
12,O=C(O)COc1ncnc2cc(-c3ccc4[nH]ncc4c3)sc12,37
13,Cc1ccc(-c2cc(-c3c[nH]nc3-c3ccccn3)ccn2)cc1 [GW684088],0
14,Cc1c(O)cccc1Nc1ccnc2ccc(C(F)(F)F)cc12.Cl [GW466413],0
15,CS(=O)(=O)c1ccc(-c2c(-c3ncn[nH]3)sc(N3CCOCC3)c2C#N)cc1,0
16,Fc1cccc(COc2nnc(-c3ccc4c(c3)CCO4)o2)c1,42
17,COc1cc2ncnc(Nc3ccc4nc(-c5ccccc5)[nH]c4c3)c2cc1OC.Cl [GW282450],5
